# According to the supplement of paper PMC7724964:
# T1: MDM4 26-106 SWIB (domain begin residue: 26, domain end residue: 106), O15151
# T1 chain: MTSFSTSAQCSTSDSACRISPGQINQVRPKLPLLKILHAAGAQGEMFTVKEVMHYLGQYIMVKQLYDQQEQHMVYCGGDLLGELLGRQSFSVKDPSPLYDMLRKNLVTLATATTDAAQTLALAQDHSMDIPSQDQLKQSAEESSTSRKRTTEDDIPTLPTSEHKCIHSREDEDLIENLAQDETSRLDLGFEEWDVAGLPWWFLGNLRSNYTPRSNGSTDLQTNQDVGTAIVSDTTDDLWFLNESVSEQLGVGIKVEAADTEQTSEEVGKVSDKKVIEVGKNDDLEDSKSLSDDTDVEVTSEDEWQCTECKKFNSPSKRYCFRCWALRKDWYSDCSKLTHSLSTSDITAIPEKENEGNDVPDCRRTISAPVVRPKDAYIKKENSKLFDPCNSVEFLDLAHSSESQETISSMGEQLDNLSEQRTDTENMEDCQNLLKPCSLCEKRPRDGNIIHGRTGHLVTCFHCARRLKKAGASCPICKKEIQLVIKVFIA
# T2: NR1D2 386-579 Hormone_recep (domain begin residue: 386, domain end residue: 579), Q14995
# T2 chain: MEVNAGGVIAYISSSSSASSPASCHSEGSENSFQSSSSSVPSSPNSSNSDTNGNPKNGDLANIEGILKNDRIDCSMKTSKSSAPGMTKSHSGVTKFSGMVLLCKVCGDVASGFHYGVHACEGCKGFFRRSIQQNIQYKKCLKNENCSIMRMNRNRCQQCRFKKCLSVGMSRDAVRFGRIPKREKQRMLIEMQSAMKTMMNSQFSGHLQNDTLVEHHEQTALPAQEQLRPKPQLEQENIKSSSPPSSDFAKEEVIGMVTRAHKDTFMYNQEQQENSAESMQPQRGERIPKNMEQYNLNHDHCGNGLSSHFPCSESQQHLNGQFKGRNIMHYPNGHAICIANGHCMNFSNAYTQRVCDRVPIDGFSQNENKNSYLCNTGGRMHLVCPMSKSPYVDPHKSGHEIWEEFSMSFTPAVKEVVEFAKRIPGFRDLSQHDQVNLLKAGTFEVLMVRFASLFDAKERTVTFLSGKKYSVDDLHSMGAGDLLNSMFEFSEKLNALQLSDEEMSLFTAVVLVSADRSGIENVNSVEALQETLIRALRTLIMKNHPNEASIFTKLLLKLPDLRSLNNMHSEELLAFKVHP
# T3: SND1 650-910 TUDOR+SNase (domain begin residue: 650, domain end residue: 910), Q7KZF4
# T3 chain: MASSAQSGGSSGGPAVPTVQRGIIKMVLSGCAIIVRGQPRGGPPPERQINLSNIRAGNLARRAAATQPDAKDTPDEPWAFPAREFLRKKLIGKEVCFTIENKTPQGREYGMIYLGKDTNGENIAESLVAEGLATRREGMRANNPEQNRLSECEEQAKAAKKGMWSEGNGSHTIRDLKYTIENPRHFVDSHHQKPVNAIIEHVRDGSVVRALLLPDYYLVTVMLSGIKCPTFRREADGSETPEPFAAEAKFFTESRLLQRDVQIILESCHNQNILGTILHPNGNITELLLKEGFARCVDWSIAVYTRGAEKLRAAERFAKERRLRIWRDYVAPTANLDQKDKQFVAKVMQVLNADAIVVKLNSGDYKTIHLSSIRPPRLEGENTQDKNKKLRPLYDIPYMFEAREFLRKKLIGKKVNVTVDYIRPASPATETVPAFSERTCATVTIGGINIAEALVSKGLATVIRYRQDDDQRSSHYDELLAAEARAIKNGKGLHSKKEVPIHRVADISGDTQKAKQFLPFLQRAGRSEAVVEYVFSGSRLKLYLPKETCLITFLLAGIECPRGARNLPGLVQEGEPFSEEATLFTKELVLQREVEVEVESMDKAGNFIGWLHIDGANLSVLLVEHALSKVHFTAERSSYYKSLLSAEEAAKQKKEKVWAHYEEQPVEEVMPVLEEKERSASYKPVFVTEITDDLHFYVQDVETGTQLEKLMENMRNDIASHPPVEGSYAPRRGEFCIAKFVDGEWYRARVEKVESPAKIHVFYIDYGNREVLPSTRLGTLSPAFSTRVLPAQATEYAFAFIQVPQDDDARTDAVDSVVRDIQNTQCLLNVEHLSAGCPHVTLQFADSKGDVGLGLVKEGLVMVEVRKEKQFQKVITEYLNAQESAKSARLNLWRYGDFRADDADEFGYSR
# T4: NFKBIA 70-282 EF-hand_6 (domain begin residue: 70, domain end residue: 282), P25963
# T4 chain: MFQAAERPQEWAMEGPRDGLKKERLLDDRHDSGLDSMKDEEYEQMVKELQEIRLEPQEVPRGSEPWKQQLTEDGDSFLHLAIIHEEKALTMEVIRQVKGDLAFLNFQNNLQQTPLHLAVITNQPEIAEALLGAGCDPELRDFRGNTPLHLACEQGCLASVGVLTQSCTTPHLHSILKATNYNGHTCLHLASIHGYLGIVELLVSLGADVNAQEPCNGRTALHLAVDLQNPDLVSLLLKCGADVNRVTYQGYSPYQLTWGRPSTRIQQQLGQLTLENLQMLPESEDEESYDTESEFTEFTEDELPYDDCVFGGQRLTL
# T5: NR1H3 204-447 Hormone_recep (domain begin residue: 204, domain end residue: 447), Q13133
# T5 chain: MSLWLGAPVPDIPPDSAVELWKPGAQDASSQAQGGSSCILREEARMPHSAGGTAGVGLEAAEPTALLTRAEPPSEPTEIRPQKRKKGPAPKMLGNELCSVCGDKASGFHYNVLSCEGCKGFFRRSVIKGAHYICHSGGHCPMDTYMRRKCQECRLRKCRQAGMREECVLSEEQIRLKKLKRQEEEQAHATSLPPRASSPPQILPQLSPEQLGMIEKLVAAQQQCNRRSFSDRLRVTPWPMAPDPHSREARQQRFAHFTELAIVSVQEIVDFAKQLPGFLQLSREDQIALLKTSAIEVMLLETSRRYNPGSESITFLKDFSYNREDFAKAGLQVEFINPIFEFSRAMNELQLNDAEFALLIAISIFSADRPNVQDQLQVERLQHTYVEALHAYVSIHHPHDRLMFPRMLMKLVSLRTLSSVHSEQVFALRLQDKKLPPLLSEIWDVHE
# Columns and labels:
# Test in all cases: phage ELISA signal ratio (GST-PRM binding over GST background); higher = stronger binding of peptide-phage to the PRM
# [1] = target: T1, MDM4 26-106 SWIB (domain begin residue: …
# Outline: (§1)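 Five rounds of selection were carried out against human peptide recognition domains fused to the C-terminus of glutathione S-transferase (GST) and expressed in 96-well plates. The M13 phage library presented randomized hexadecapeptides, cysteine-free and glycine-flanked, on the gene-8 major coat protein. For each value, the phage ELISA signal on the GST-domain fusion was divided by the signal on GST alone.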
# [2] = target: T2, NR1D2 386-579 Hormone_recep (domain …
# Outline: as §1
# [3] = target: MAD2L1 2-205 HORMA (domain begin residue: 2, domain end residue: 205), Q13257
# MAD2L1 2-205 HORMA (domain begin residue: 2, domain end residue: 205), Q13257, sequence (Q13257 whole entry): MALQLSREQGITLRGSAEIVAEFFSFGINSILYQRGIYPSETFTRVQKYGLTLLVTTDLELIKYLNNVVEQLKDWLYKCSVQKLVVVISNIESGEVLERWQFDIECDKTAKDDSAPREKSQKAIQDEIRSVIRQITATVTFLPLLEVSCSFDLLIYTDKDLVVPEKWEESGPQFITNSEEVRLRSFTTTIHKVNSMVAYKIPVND
# Outline: as §1
# [4] = target: MSH6 89-203 PWWP (domain begin residue: 89, domain end residue: 203), P52701
# MSH6 89-203 PWWP (domain begin residue: 89, domain end residue: 203), P52701, sequence (P52701 whole entry): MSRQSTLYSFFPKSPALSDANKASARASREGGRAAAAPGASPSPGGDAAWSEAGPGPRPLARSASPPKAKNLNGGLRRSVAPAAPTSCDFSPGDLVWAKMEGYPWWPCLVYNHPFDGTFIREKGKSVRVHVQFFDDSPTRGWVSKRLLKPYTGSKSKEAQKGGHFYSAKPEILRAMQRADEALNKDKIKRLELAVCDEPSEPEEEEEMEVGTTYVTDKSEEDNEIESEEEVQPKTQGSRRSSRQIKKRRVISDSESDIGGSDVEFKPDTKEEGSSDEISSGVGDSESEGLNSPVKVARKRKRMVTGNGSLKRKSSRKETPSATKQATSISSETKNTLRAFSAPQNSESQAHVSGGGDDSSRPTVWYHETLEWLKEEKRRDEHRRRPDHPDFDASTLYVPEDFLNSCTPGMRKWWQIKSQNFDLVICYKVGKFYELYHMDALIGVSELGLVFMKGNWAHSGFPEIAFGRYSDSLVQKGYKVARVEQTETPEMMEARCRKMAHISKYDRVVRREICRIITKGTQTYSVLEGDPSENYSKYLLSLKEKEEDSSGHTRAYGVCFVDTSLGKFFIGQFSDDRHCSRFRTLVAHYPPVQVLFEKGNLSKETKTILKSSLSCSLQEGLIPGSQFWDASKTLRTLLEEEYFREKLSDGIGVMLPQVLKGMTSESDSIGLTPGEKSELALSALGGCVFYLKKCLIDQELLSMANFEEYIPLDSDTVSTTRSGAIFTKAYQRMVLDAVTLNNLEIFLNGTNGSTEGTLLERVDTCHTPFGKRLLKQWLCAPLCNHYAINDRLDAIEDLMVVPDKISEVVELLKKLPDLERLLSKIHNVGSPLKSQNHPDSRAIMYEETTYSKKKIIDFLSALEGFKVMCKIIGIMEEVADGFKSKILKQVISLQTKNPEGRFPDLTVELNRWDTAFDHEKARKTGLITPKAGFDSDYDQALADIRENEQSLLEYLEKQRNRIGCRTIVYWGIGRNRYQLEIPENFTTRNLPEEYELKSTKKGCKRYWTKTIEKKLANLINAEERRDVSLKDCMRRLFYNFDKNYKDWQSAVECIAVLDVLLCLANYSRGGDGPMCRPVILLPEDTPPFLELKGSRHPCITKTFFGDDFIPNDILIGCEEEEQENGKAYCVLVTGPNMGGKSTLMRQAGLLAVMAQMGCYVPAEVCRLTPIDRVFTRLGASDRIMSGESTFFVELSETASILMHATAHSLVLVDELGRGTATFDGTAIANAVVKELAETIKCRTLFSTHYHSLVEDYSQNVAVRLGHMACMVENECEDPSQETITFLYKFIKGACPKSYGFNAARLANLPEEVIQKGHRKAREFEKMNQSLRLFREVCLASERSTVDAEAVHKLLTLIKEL
# Outline: as §1
# [5] = target: T3, SND1 650-910 TUDOR+SNase (domain begin …
# Outline: as §1
# [6] = target: T4, NFKBIA 70-282 EF-hand_6 (domain begin …
# Outline: as §1
# [7] = target: T5, NR1H3 204-447 Hormone_recep (domain …
# Outline: as §1
binder,measurement,setting,value
TFSESWATLTSTSEWM,phage ELISA signal ratio,[1],20.4
ENLTALIMAFFSETIQ,phage ELISA signal ratio,[2],9.19
VWYHWQPPDSPINVIE,phage ELISA signal ratio,[3],11.6
DSNIWLTRGPVHNTQQ,phage ELISA signal ratio,[3],14.1
TWWHLAGPRSHLTTSY,phage ELISA signal ratio,[3],12.8
MWWYDGEMEKMIMETL,phage ELISA signal ratio,[4],4.31
same,phage ELISA signal ratio,[5],7.5
DFAWWWSQMLEAEVNF,phage ELISA signal ratio,[1],12.3
DFMDFWEDATMGLVGT,phage ELISA signal ratio,[1],21.7
WVDEWTDVVQPMYYYD,phage ELISA signal ratio,[6],18.3
WYIIRGPMWHEPHVIE,phage ELISA signal ratio,[3],8.9
VWPDIYPELQFLHMMY,phage ELISA signal ratio,[7],5.69
SWLRFKAEPPQHIAQL,phage ELISA signal ratio,[3],9
YDFSQYWDAIPEQFIV,phage ELISA signal ratio,[1],18.1
GWFHIAPPPKQAEYTE,phage ELISA signal ratio,[3],12.8
